Reference: PubChem BioAssay AID603 (National Center for Advancing Translational Sciences (NCATS), 2007)
Out of some 71,000 compounds screened, about 180 (0.25%) were called active. The list comes from a sample in which actives are over-represented; it also holds similar structures and randomly drawn compounds. Unmarked numbers belong to inactive results. Calls follow the shape of the dose curve; as a rule, active = well fitted curve in the direction sought with a large enough effect; inconclusive = small, poorly fitted or top-dose-only effect; inactive = flat fitted curve, though single readings scatter.

Tested on: DNA polymerase III holoenzyme (E. coli)
Experiment: qHTS Assay for Inhibitors of DNA Polymerase III Holoenzyme System
Settings: reconstituted DNA polymerase III holoenzyme replication, biochemical; series mostly up to 57.1 µM; activity change, negative = inhibition: at the top concentration
Protocol: NIH Molecular Libraries Screening Centers Network [MLSCN]
NIH Chemical Genomics Center [NCGC]
Assay Provider: Charles McHenry, University of Colorado
E. coli DNA polymerase III holoenzyme complex was assayed for DNA production by fluorescent detection of the double-stranded DNA product with PicoGreen dye. The holoenzyme complex was reconstituted from the following purified protein components: DNA Polymerase III, beta subunit processivity factor, SSB single-stranded DNA binding protein, and Primase. Single-stranded, circular M13Gori was used as a substrate with dNTPs and NTPs also supplied to the substrate reagent. Compounds from the NCGC collection were incubated with the holoenzyme mixture for 15 min at room temperature to allow binding to occur, and then the reaction was started by the addition of substrate. After 30 min incubation at room temperature, PicoGreen solution containing EDTA was added to stop the reaction and to visualize the double-stranded DNA produced. Reaction progress was measured in a ViewLux CCD imager in fluorescence intensity mode by using 480 nm excitation and 540 nm emission filter set.
NCGC Assay Protocol Summary:
Buffer. 50 mM Hepes-KOH, pH 7.5, 5 % Glycerol, 0.02% NP40, 30 mM potassium;
glutamate, 1.5 mM Magnesium Acetate, 16 uM TCEP.
Buffer in columns 3 and 4 as negative control (no enzyme).
Substrate solution: 5 uM each dATP, dGTP, dCTP and TTP, 50 uM each GTP, CTP, UTP and 200 uM ATP, 1.4 nM M13gori (final concentrations).
Enzyme: 154 nM SSB, 2 nM Primase, 1 nM Beta, 0.35 nM Pol III (final concentrations).
PicoGreen/EDTA: 10 mM Tris-HCl, 10 mM EDTA, 5 uM PicoGreen (final concentrations).
Control titration: ChemBridge 5805060 (from 10 mM, then 1:2, in duplicate) was pin-transferred to upper half of column 2.
Three uL of holoenzyme mixture were dispensed to 1536-well Greiner black solid bottom plates. Compounds and controls (23 nL) were transferred via Kalypsys PinTool. The plates were incubated for 15 min at room temperature, and then 1 uL of substrate solution was added to start the reaction. After room temperature incubation for 35 minutes, 1 uL of PicoGreen solution was added to each well and the plates were read 480 nm excitation and 540 nm emission using ViewLux (Perkin-Elmer) High-throughput CCD imager and fluorescence protocol settings.
Keywords: NIH Roadmap, MLSCN, MLI, MLSMR, qHTS, NCGC, DNA Polymerase III, DNAPol3, DNAPoly3, DNA replication targets
% is scaled to controls: 0 for no effect and ±100 for the full control effect; potency is read from the fitted curve at half-maximal effect.

Row | Structure (SMILES) | activity change, negative = inhibition | Potency
1 | COCCNc1nc(-n2nc(C)cc2C)nc2sc3c(c12)CCCC3 | -2.3% (inactive) | 
2 | Cc1cc(C)nc(SCc2ccccc2C#N)n1 | -13.8% (inactive) | 
3 | COc1cccc2sc(Nc3nc(C)c(C(C)=O)s3)nc12 | -4.5% (inactive) | 
4 | CC[C@]1([C@H]2O[C@@H]([C@@H]3O[C@](O)(CO)[C@@H](C)C[C@H]3C)C[C@H]2C)CC[C@@H]([C@]2(C)CC[C@@]3(C[C@@H](O)[C@@H](C)[C@@H]([C@H](C)[C@H](OC)[C@H](C)C(=O)O)O3)O2)O1 | -3.8% [at 25.6 µM] (inactive) | 
5 | O=C(NCc1ccccn1)c1ccc2nc(-c3ccco3)c(-c3ccco3)nc2c1 |  | 3.98 µM (active)
6 | O=c1cc(-c2ccc(O)c(O)c2)oc2cccc(O)c12 | -19.4% (inactive) | 
7 | CSc1ccc(S(=O)(=O)NCc2ccc(Cl)cc2)cc1 | 2.9% (inactive) | 
8 | c1ccc(Cc2nn3c(Cn4cnc5ccccc54)nnc3s2)cc1 | -6.2% (inactive) | 
9 | O=C1c2cccc3cccc(c23)N1CN1CCN(c2ccccn2)CC1 | -6.4% (inactive) | 
10 | CN1C(=O)CC(N2CCN(c3ccccn3)CC2)C1=O (centres undefined) | 4.6% (inactive) | 
11 | NCCNCC1CCNCC1 | -9.7% [at 11.4 µM] | 
12 | CN(C)c1ncc2nc(-c3ccc(F)cc3)c(=O)n(Cc3ccc(F)cc3)c2n1 | -10.5% (inactive) | 
13 | COc1ccc(NC(=O)N2CC3(CCN(C(C)=O)CC3)C2)cc1 | -2.4% (inactive) | 
14 | NS(=O)(=O)c1cc(C(=O)O)c(Cl)c([N+](=O)[O-])c1Cl | -10.9% [at 11.4 µM] | 
15 | N#Cc1cccc(-c2ccc3ncnc(NCc4cccs4)c3c2)c1 | -0.5% (inactive) | 
16 | c1ccc2nc(C3=NCCN3)cnc2c1 | -3.7% (inactive) | 
17 | CC(C)c1cc(CN(C)C)c(O)c(C(C)(C)C)c1 | -6.4% [at 11.4 µM] | 
18 | CCCCCCc1ccc(O)cc1O | 0.2% (inactive) | 
19 | O=c1cc(-c2ccccc2)[nH]c2nc(Cl)ccc12 | -6.8% (inactive) | 
20 | CC(=O)OCC(COC(C)=O)OC(C)=O | 6% (inactive) | 
21 | COc1ccccc1CCn1c(=O)c(-c2cn(C)c3ccccc23)nc2cncnc21 | -6.9% (inactive) | 
22 | COc1ccc(-n2ncc3c(N4CCCc5ccccc54)ncnc32)cc1 | 0.2% (inactive) | 
23 | CC1COC2C(O1)N(S(C)(=O)=O)CCN2S(C)(=O)=O (centres undefined) | -5.1% (inactive) | 
24 | Cc1cc(NC(=O)COc2ccc(Cl)cc2Cl)n(CCC#N)n1 | -3.1% (inactive) | 
25 | CCn1c(CSc2ncccn2)nnc1SCC(=O)N1c2ccccc2CC1C (centres undefined) | -3.1% (inactive) | 

Row | Structure (SMILES) | activity change, negative = inhibition | Potency
26 | COc1ccc(OC)c(NC(=O)CSc2nc(N)c(-c3ccccc3)c(=O)[nH]2)c1 | -5.9% (inactive) | 
27 | COc1cccc(Cn2c(=O)c(-c3cc(F)cc(F)c3)nc3cnc(OC)nc32)c1 | -8.3% (inactive) | 
28 | c1ccc(Nc2n[nH]nc2-c2ccccc2)cc1 | -5.3% (inactive) | 
29 | CC(C)C[C@@H](CC(=O)N[C@@H](CCC(=O)O)CC(=O)O)NC(=O)[C@@H]1CCCC[C@H]1NC(=O)C[C@@H](NC(=O)C[C@H](Cc1c[nH]c2ccccc12)NC(=O)[C@@H]1CCCC[C@H]1N)C(C)C | 1.5% (inactive) | 
30 | CCN(CC)CCNC(=O)Cn1cnc2sc(C)c(S(=O)(=O)N3CCOCC3)c2c1=O | 7.1% (inactive) | 
31 | CC(=O)N=c1ncn(CC(COC(C)=O)OC(C)=O)c2nc[nH]c12 (centres undefined) | -5.5% (inactive) | 
32 | CCCC(=O)Nc1c(O)c2ccccc2[nH]c1=O | 1.8% (inactive) | 
33 | COc1ccc(OC)c(CN2C(=O)CCC2(C)C(=O)NC2CCCCCC2)c1 (centres undefined) | -4.8% (inactive) | 
34 | Cc1cc(=O)oc(C)c1C(=O)NCc1ccc(F)cc1 | -6.9% (inactive) | 
35 | CCCOC(=O)Cc1c(O)c2ccccc2[nH]c1=O | 2.4% (inactive) | 
36 | O=C1c2ccccc2C(=O)N1CCCSc1ccccc1 | -7.1% [at 11.4 µM] | 
37 | COc1ccc2[nH]cc(CCNc3cc(-c4ccccc4CN(C)C)ncn3)c2c1 | -2.7% (inactive) | 
38 | Cc1c(-c2nn(C)c(=O)c3ccccc23)oc2ccc(F)cc2c1=O | -0.7% (inactive) | 
39 | CCCCNC(=O)CSc1nnc(-c2ccco2)n1C | 8.1% (inactive) | 
40 | CC(C)(C)[Si](OCC[C@@H]1C[C@@]1(C)[C@@H](NP(=O)(c1ccccc1)c1ccccc1)c1ccccc1)(c1ccccc1)c1ccccc1 | 2.2% (inactive) | 
41 | CCOc1ccc(-c2nnc3ccc(SC)nn23)cc1 | -4.6% (inactive) | 
42 | COCCn1c(=O)c(CCc2ccccc2)nc2cncnc21 | -7.4% (inactive) | 
43 | COc1ccc(CC(=O)n2nc(-c3cccnc3)nc2N)cc1 | -4.3% (inactive) | 
44 | C/C=C/C=C/C(=O)O | -6.6% (inactive) | 
45 | COc1cccc2cc(C(C)N(CCCN3CCOCC3)C(=O)Nc3ccc(Cl)cc3)oc12 (centres undefined) | -0.7% (inactive) | 
46 | COC(=O)C1(Cc2ccccc2)C=C2C(=C(C)C(=O)C2C)CN1 (centres undefined) | -5.5% (inactive) | 
47 | O=S(=O)(c1cccc(S(=O)(=O)N2CCC(n3nnc4ccccc43)CC2)c1)N1CCCCC1 | -5.3% (inactive) | 
48 | COCCCNC(=O)c1ccc(CNS(=O)(=O)c2ccc(NC(C)=O)cc2)cc1 | -6.1% (inactive) | 
49 | CCN1C(=O)/C(=C2\SC(N3CCCCC3)=NC2=O)c2ccccc21 | 0.9% (inactive) | 
